# Test results as given in PubChem BioAssay (NCATS).
# Calls of active or inactive are those of the source. Entries that show only a call come without a potency. The call rests on the fitted dose curve; in most records, active means well fitted activation curve with a large enough effect; inconclusive means small, poorly fitted or top-dose-only effect; inactive means flat fitted curve, though single readings scatter.
# Assay: Confirmation and Secondary Assay for Modulators of Hemoglobin Beta Chain Splicing at IVS2 705 locus (AID 930)
# Details: HeLa EGFP-705 splicing reporter, GFP fluorescence, 48 h; series mostly up to 46.1 µM
# Source text: NIH Chemical Genomics Center [NCGC] NIH Molecular Libraries Screening Centers Network [MLSCN] MLSCN Grant: 1 X01 MH080684-01 PI Name: Dr. Ryszard Kole NCGC Assay Overview: Modulation of Alternative Splicing as Therapy Abnormal splicing is associated with a number of diseases, including cancer and genetic diseases such as cystic fibrosis, muscular dystrophy and beta-thalassemia. Alteration of disease associated splicing patterns provides a promising target for treatment. […] Mutations in the second intron of the b-globin gene at positions 654 or 705 are clinically relevant and cause mis-splicing which results in an out of frame gene product. […] EGFP-705 HeLa Cells as screen system. HeLa cell lines were stably transfected with a construct in which the EGFP (enhanced green fluorescent protein) cDNA was interrupted by the second intron of the beta-globin gene (IVS2-705). The ISV2 intron contains mutations which cause mis-splicing of EGFP and premature termination of EGFP which results in a nonfluorescent protein product. […] Expression of the transgene was driven by the CMV promoter. We concluded that a low molecular weight compound, which restored correct splicing of intron 2 would also generate functional EGFP protein, resulting in a fluorescent signal. Thus, the HeLa cells that express the EGFP-705 construct can be used for validation of splice site specificity of compounds identified in primary screening of the ISV2 654 construct.
# NCGC Assay Protocol Summary: Confirmatory Screening. Freshly thawed HeLa EGFP-705 cells were seeded in 5 ul of optimem media (Invitrogen) containing 2 % fetal calf serum (Hyclone) and 1x penicillin/streptomycin (Invitrogen) at a concentration of 500 cells per well in 1536-well plates. Cells were incubated overnight at 37C in 5% CO2. The next day, cells were treated with DMSO, 500 nM antisense ISV2 654 PNA control oligo, or library compound and allowed to grow at 37C in 5% CO2 for 2 days. The PNA oligo blocked the mutation site in the intron and allowed proper (wild type) splicing to occur, resulting in full length EGFP expression and also allowed for optimization of the assay parameters. Plates were read in the Acumen Explorer (TTP Labtech) using 488 nm laser excitation and 500-520 nm emission PMT filter in a 1 x 8 uM capture mode. Fluorescnet objects ranging in size from 5 to 250 uM were measured and the total peak GFP intensity for each well was used for data analysis. Keywords: Thalassemia, beta-thalassemia, beta-globin, EGFP, ISV2 654, ISV2 705, SSO, PNA, antisense, splicing, MLSMR, MLSCN, NIH Roadmap, qHTS, NCGC
row,Structure (SMILES),Potency
1,CN1C2CC3CC1C(O3)C2O (stereo not given),inactive
2,C=C(C)C1CNC(C(=O)O)C1CC(=O)O (stereo not given),inactive
3,CCOCN(C(=O)CCl)c1c(C)cccc1CC,inactive
4,O=C1C=CC(=O)c2c(O)cccc21,inactive
5,CC(C)(C)C(=O)C(Oc1ccc(Cl)cc1)n1cncn1 (stereo not given),inactive
6,CC(=O)C1CCC2C3CCC4CC(O)CCC4(C)C3CC(O)C12C (stereo not given),inactive
7,CC(N)C(O)c1ccc(O)c(O)c1 (stereo not given),inactive
8,CC([C@H](O)c1ccccc1)N(C)C (stereo not given in full),inactive
9,O=C(O)COc1cc(Cl)c(Cl)cc1Cl,inactive
10,COC(=O)NC(=S)Nc1ccccc1NC(=S)NC(=O)OC,inactive
11,CN1CCCCC1c1ccc(-c2cccnc2)nc1 (stereo not given),inactive
12,c1cc2c(cc1C1OC[C@@H]3C(c4ccc5c(c4)OCO5)OCC13)OCO2 (stereo not given in full),inactive
13,CC(C)(C#N)O[C@H]1OC(CO)C(O)C(O)C1O (stereo not given in full),inactive
14,N#Cc1c(Cl)cccc1Cl,inactive
15,CN1CCc2cc3c(cc2C1O)OCO3 (stereo not given),inactive
16,CC1C(=O)OC2C(O)C34C5OC(=O)[C@@]3(OC3OC(=O)[C@H](O)[C@]34C(C(C)(C)C)C5O)[C@]12O (stereo not given in full),inactive
17,CC(C)N1C(=O)c2ccccc2NS1(=O)=O,inactive
18,CCc1cccc(C)c1N(C(=O)CCl)C(C)COC (stereo not given),inactive
19,CC1/C=C/C=C/CC/C=C/C=C/C=C/C=C/C(OC2OC(C)C(O)C(N)C2O)CC2O[C@](O)(CC(O)C(O)CCC(O)CC(O)CC(O)CC(=O)OC(C)C(C)C1O)CC(O)C2C(=O)O (stereo not given in full),inactive
20,OCC1CCCN2CCCCC12 (stereo not given),inactive

row,Structure (SMILES),Potency
1,O=C1NC(=O)C(=O)C(=O)N1,inactive
2,CC1(C)C(O)CC(O)[C@]2(C)C1CC(O)[C@]1(C)C2CC[C@@]2(C)C(c3ccoc3)OC(=O)C3O[C@]312 (stereo not given in full),inactive
3,O=S1OCC2C(CO1)C1(Cl)C(Cl)=C(Cl)C2(Cl)C1(Cl)Cl (stereo not given),inactive
4,Cc1[nH]c2ccccc2c1CN(C)C,inactive
5,CC(C)c1ccc2c(c1O)CCC1C3=C(CC[C@]21C)C(=O)OC3 (stereo not given in full),inactive
6,COC(=O)COc1cc(Cl)c(Cl)cc1Cl,inactive
7,Nc1ncn[nH]1,inactive
8,C=C(C)C1Cc2c(ccc3c(=O)c4c(oc23)COc2cc(OC)c(OC)cc2-4)O1 (stereo not given),inactive
9,COc1cc2c3cc1Oc1c(OC)c(OC)cc4c1C(Cc1cccc(c1)Oc1ccc(c(O)c1)CC3N(C)CC2)N(C)CC4 (stereo not given),inactive
10,C=CCc1ccc(OC)cc1,inactive
11,NNCc1ccccc1,inactive
12,CCS(=O)CCSP(=O)(OC)OC (stereo not given),inactive
13,O=C1CCCC2C3CC(CN12)C1CCCCN1C3 (stereo not given),inactive
14,CC(=O)Oc1ccc(Cl)c2cccnc12,inactive
15,COc1cc2c(c(OC)c1OC)-c1ccc(O)c(=O)cc1C(NC(C)=O)CC2 (stereo not given),inactive
16,CC1=C2C3OC(=O)C(C)C3CC[C@@]2(C)C=CC1=O (stereo not given in full),inactive
17,O=C1C=C2C=CC3C[C@@]2(O1)C1CCCCN31 (stereo not given in full),inactive
18,CC1(C)C(=O)C=C[C@@]2(C)C1CC(O)[C@]1(C)C2CC[C@@]2(C)C(c3ccoc3)OC(=O)C3O[C@]312 (stereo not given in full),inactive
19,CNc1ccccc1C(=O)O,inactive
20,ClC1=C(Cl)C2(Cl)C3C(Cl)C=CC3C1(Cl)C2(Cl)Cl (stereo not given),inactive
